Data reported in PubChem BioAssay AID1345085 (National Center for Advancing Translational Sciences (NCATS), 2018).
Inconclusive results are not listed. Activity calls are given as the source filed them. Calls follow the shape of the dose curve; as a rule, active = well fitted cell-killing curve with a large enough effect; inconclusive = small, poorly fitted or top-dose-only effect, or effect the other way; inactive = no such curve, though single readings can be large or run the other way.

Test system: Tov-21-G
Test: Confirmatory qHTS for gynecologic anti-cancer compounds from libraries of approved drugs and bioactive compounds; also: nearly all actives have a fitted effect of over 55% in size
Settings: gynecologic cancer cell panel viability, ATPlite luminescence, 48 h; series mostly up to 57.7 µM; activity change, negative = viability loss: at the top concentration
Outline: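 IC50 values derive from an ATPlite ATP-content luminescence assay following 48 h treatment at 37 C. Each compound ran as an 11-concentration, threefold series (57.5 uM to 0.977 nM); HEK 293T served as control line for selectivity index.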
% is scaled to controls: 0 for no effect and ±100 for the full control effect; potency is read from the fitted curve at half-maximal effect.

SMILES | Potency | activity change, negative = viability loss
Cc1sc2c(c1C)C(c1ccc(Cl)cc1)=NC(CC(=O)OC(C)(C)C)c1nnc(C)n1-2 (stereo unspecified) | 1220 nM (active) | 
CCNC(=O)C[C@@H]1N=C(c2ccc(Cl)cc2)c2cc(OC)ccc2-n2c(C)nnc21 | 685 nM (active) | 
CCN1CCN(C(=O)Cc2ccc(Nc3ncc(F)c(Nc4ccc(C(=O)Nc5ccccc5Cl)cc4)n3)cc2)CC1 |  | -3.78% (inactive)
O=C(O)Cc1ccccc1 |  | 25.4% (inactive)
C/C=C(/C)C(=O)O[C@H]1C(C)=C2[C@H]([C@@H]1OC(=O)CCCCCCC)[C@@](C)(OC(C)=O)C[C@H](OC(=O)CCC)[C@@]1(O)[C@H]2OC(=O)[C@@]1(C)O | 13700 nM (active) | 
CCOc1ccccc1-n1c(C(C)N2CCN(C(=O)COc3ccc(Cl)cc3)CC2)nc2ccccc2c1=O (stereo unspecified) | 1720 nM (active) | 
